Results: PubChem BioAssay AID1347418 (Sanford-Burnham Center for Chemical Genomics, 2020)
Out of some 1,300 compounds screened, about 750 (58%) were called active. The list shows a part of the results. Values without a mark were called inactive.

biological target: Sulfhydryl oxidase 1 (Homo sapiens) (UniProt O00391); experiment: QSOX1 enzyme inhibitors, primary screen, biochemical, ROS-Glo H2O2 luminescence, HTS (AID 1347418); conditions: recombinant QSOX1, ROS-Glo H2O2 luminescence; at 12.5 µM; hits give high values; active = any value above zero
Sequence (O00391 whole entry, looked up): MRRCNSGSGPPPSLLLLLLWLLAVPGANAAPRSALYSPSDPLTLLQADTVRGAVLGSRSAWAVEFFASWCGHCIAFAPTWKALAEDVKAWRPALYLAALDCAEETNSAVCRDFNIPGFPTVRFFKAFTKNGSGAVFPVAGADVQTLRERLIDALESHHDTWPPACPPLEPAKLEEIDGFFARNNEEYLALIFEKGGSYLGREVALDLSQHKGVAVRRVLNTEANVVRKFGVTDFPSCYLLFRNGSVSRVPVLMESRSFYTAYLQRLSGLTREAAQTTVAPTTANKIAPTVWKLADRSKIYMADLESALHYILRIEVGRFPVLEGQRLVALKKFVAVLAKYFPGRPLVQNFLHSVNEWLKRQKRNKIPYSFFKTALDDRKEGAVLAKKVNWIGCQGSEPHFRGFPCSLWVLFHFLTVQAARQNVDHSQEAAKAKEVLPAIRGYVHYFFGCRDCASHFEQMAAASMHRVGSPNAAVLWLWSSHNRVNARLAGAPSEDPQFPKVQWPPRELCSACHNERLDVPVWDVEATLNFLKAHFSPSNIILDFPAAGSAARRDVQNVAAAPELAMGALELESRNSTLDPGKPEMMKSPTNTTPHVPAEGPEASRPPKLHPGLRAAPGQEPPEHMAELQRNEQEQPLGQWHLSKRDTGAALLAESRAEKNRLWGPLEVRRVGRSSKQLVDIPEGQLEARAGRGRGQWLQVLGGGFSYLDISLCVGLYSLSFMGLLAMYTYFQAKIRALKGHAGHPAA

Row | Structure (SMILES) | inhibition
1 | Nc1ncnc2c1c(-c1ccc(Oc3ccccc3)cc1)cn2C1CCCC1 | -2.9%
2 | O=C(OCCN1CCOCC1)C1(c2ccccc2)CCCCC1 | 2.5% (active)
3 | CC(C)COC(=O)OCN1C(=O)CN(CCN2CC(=O)N(COC(=O)OCC(C)C)C(=O)C2)CC1=O | 2.6% (active)
4 | O=C(O)/C=C/C(O)c1ccc(Cl)cc1 (centres undefined) | -2.6%
5 | NC(N)=NC(=O)c1nc(Cl)c(N2CCCCCC2)nc1N | 1.7% (active)
6 | OC(CCN1CCCCC1)(c1ccccc1)C1CC2C=CC1C2 (centres undefined) | 2.7% (active)
7 | COc1cc(N)c(Cl)cc1C(=O)OCCN1CCCCC1 | 0.5% (active)
8 | CNCCc1cnc(CCC(c2ccccc2)c2ccccc2)[nH]1 | -2.3%
9 | CC(C)(C)c1ccc(C(=O)CCCN2CCC(OC(c3ccccc3)c3ccccc3)CC2)cc1 | -3.2%
10 | CCN(CC)CCNC(=O)c1ccc(NC(C)=O)cc1 | 0.3% (active)
11 | NCCCS(=O)(=O)O | 4.4% (active)
12 | OC[C@H]1O[C@@H](n2cnc3c(NC4CCCC4)ncnc32)C(O)[C@H]1O (some centres undefined) | 0.7% (active)
13 | Clc1ccc2c(c1)C(N1CCNCC1)=Nc1ccccc1O2 | 2.5% (active)
14 | COC(=O)[C@@H]1[C@H]2C[C@H]3c4[nH]c5ccccc5c4CCN3C[C@@H]2CC[C@@H]1O | 1.4% (active)
15 | COc1cccc(C(=O)NCCN2CCN(c3ccc(Cl)cc3)CC2)c1 | 21.7% (active)
16 | O=C(O)[C@@H]1C[C@@H](C(=O)O)N1 | -2.9%
17 | CNCCCN1c2ccccc2CCc2ccccc21 | 5.2% (active)
18 | Brc1c(Br)c(Br)c2n[nH]nc2c1Br | 1% (active)
19 | Cc1cc(O)c2c(c1)C(=O)c1cc(O)cc(O)c1C2=O | 10.6% (active)
20 | CCc1c(C)[nH]c2c1C(=O)C(CN1CCOCC1)CC2 (centres undefined) | -0.8%
21 | Cc1ccc(O)c(N=Nc2ccccc2)n1 | 67.9% (active)
22 | CC(Cc1ccc(O)c(O)c1)C(C)Cc1ccc(O)c(O)c1 (centres undefined) | 45.8% (active)
23 | Cc1cn[nH]c1 | 1.9% (active)

Row | Structure (SMILES) | inhibition
24 | CCCC(C(=O)OCCN(CC)CC)(c1ccccc1)c1ccccc1 | -0.5%
25 | Oc1ccc(O)cc1 | 11.1% (active)
26 | N[C@@H](Cc1c[nH]c2ccccc12)C(=O)O | -0.2%
27 | CCN(CC)CCNC(=O)c1cc(Cl)c(N)cc1OC | -4.7%
28 | Cc1scc2c1N(C(=O)CN1CCN(C)CC1)c1ccccc1NC2=O | 1.4% (active)
29 | COc1ccccc1N1CCN(CCN(C(=O)c2ccc(F)cc2)c2ccccn2)CC1 | 7.1% (active)
30 | CC(=O)N1CCN(c2ccc(OC[C@H]3CO[C@](Cn4ccnc4)(c4ccc(Cl)cc4Cl)O3)cc2)CC1 | 9.3% (active)
31 | CCCCOC(=O)NS(=O)(=O)c1sc(CC(C)C)cc1-c1ccc(Cn2c(CC)nc3c(C)cc(C)nc32)cc1 | 2.7% (active)
32 | OC[C@H]1NC[C@@H](O)[C@@H]1O | 3.1% (active)
33 | Cc1nc(N=Nc2ccc(C(=O)O)cc2)c(COP(=O)(O)O)c(C=O)c1O | 0.9% (active)
34 | COc1ccc(CCN(C)CCc2ccc(OC)c(OC)c2)cc1OC | -0.5%
35 | CN1CCN(CCCN2c3ccccc3Sc3ccc(C(F)(F)F)cc32)CC1 | 27.4% (active)
36 | COc1cc(CC(=O)O)ccc1O | 11% (active)
37 | O=C(CCCCCN1CCN(c2ccccc2-c2ccccc2)CC1)NC1CCCc2ccccc21 (centres undefined) | 2.4% (active)
38 | CSc1ccc2c(c1)N(CCC1CCCCN1C)c1ccccc1S2 (centres undefined) | 46.5% (active)
39 | CN(C)C/C=C(/c1ccc(Br)cc1)c1cccnc1 | 2.7% (active)
40 | CN(C)CCC(c1ccc(Br)cc1)c1ccccn1 (centres undefined) | 0.5% (active)
41 | CN1CCc2cc(NC(=O)Nc3cccnc3)ccc21 | 7.1% (active)
42 | CNc1ncnc2c1ncn2[C@H]1C[C@H](OP(=O)(O)O)[C@@H](COP(=O)(O)O)O1 | -3.3%
43 | C[C@H](Cc1ccccc1)Nc1ncnc2c1ncn2[C@@H]1O[C@H](CO)[C@H](O)C1O (some centres undefined) | 1.4% (active)
44 | CC(C)C[C@H]1C(=O)N2CCC[C@H]2[C@]2(O)O[C@](NC(=O)[C@@H]3C=C4c5cccc6[nH]c(Br)c(c56)C[C@H]4N(C)C3)(C(C)C)C(=O)N12 | 4% (active)
45 | OC[C@H]1O[C@@H](n2cnc3cncnc32)[C@H](O)[C@@H]1O | 4.9% (active)
46 | CC(CN(C)C)CN1c2ccccc2CCc2ccccc21 (centres undefined) | 2% (active)

Row | Structure (SMILES) | inhibition
47 | NC1CCN(c2cccc(Cl)n2)CC1 | -5.8%
48 | Nc1ncn([C@@H]2O[C@H](CO)[C@H](O)C2O)c(=O)n1 (some centres undefined) | -0.8%
49 | CN1C(=O)CC[C@H]1c1cccnc1 | -4%
50 | C=CCNc1ncnc2ccc(Br)cc12 | -1.1%
51 | CNC(=O)[C@H]1O[C@@H](n2cnc3c(NCc4ccc(N)cc4)ncnc32)C(O)[C@H]1O (some centres undefined) | 6% (active)
52 | Cc1cc2c(C(C)C)c(O)c(O)c(C=O)c2c(O)c1-c1c(C)cc2c(C(C)C)c(O)c(O)c(C=O)c2c1O | 50.4% (active)
53 | CCOC(=O)N1CCN(/[N+]([O-])=N/Oc2ccc([N+](=O)[O-])cc2[N+](=O)[O-])CC1 | -34%
54 | CC(C)OC(=O)C(C)(C)Oc1ccc(C(=O)c2ccc(Cl)cc2)cc1 | -0.6%
55 | CN1CCN(CCCN2c3ccccc3Sc3ccc(Cl)cc32)CC1 | 46.5% (active)
56 | CC(C)NC[C@H](O)COc1ccc(CC(N)=O)cc1 | 5.2% (active)
57 | CCCCNc1c(C(=O)OCC)c(C)nc2c1cnn2CC | 3.5% (active)
58 | C=C[C@@]1(C)CC(=O)[C@]2(O)[C@@]3(C)[C@H](O)CCC(C)(C)[C@@H]3[C@H](O)[C@H](OC(C)=O)[C@@]2(C)O1 | 19.3% (active)
59 | O=c1c(O)c(-c2cc(O)c(O)c(O)c2)oc2cc(O)cc(O)c12 | 25.8% (active)
60 | CNc1cc(NS(=O)(=O)c2ccc(N)cc2)nc(NC)n1 | 3.7% (active)
61 | O=C1c2ccccc2-c2n[nH]c3cccc1c23 | 12.7% (active)
62 | NCCNC(=O)c1ncsc1-c1cccc(F)c1 | 0.5% (active)
63 | Nc1ccc2c3c(cccc13)C(=O)NC2=O | 7.4% (active)
64 | CS(=O)(=O)Nc1ccc([N+](=O)[O-])cc1Oc1ccccc1 | -0.8%
65 | CNCCC(Oc1ccc(C(F)(F)F)cc1)c1ccccc1 (centres undefined) | 2.1% (active)
66 | O=C(O)CN(CCOCCOCCN(CC(=O)O)CC(=O)O)CC(=O)O | -5.4%
67 | NCC(O)C1CCCCCCC1 (centres undefined) | 11.2% (active)
68 | N#C/C(=C\c1ccc(O)c(O)c1)C(=O)Nc1ccccc1 | 26.5% (active)
69 | N[C@@H](Cc1cnc[nH]1)C(=O)O | 1.5% (active)
